Assay results from ChEMBL document CHEMBL3988442, “University of Dundee, Small-Polar-MMV Screening Library” (2021).

What was measured:
[1] = biological target: T1, Aspartate--tRNA(Asp/Asn) ligase (Mycobacterium tuberculosis (strain ATCC 25618 / H37Rv)) (UniProt P9WFW3); assay: Assay for Asp RNA synthetase-1 from Mycobacterium tuberculosis; assay type: functional; parameters: scale not given: direction of the effect not stated beside the values; details: 30 µM; also: in the data most compounds retested in dose-response had high values
T1 sequence (whole entry): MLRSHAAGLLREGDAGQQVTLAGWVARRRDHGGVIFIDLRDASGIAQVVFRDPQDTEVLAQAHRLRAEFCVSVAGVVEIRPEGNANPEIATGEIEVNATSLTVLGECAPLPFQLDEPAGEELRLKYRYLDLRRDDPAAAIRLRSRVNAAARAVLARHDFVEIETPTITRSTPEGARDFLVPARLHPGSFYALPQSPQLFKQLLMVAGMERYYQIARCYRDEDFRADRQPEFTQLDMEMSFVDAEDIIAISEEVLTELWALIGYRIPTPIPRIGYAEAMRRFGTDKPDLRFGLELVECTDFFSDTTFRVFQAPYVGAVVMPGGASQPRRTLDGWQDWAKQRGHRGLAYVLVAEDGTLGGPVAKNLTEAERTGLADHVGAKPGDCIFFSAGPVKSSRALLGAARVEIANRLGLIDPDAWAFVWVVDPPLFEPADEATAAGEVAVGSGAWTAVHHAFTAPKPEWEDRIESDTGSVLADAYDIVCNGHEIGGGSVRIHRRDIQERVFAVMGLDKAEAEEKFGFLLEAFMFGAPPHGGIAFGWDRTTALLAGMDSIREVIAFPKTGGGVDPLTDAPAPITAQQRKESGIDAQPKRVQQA

[2] = biological target: Shiga toxin 2 (Escherichia coli O157:H7) (UniProt P09385+P09386); assay: E. coli 0.157:H7 Shiga Toxin SOP - stx2 screening assay; assay type: functional; parameters: scale not given: direction of the effect not stated beside the values; details: 30 µM

Structure (SMILES)	Percent Effect [1] [%]	Percent Effect [2] [%]
CCc1nc(CN2CCCC(NCc3nnc(C4CC4)o3)C2)no1 (configuration not stated)	-2.05	17.9
Cc1nc(CN(C)C2CCN(Cc3ccno3)C2)no1 (configuration not stated)	-4.76	-31.6
O=C1CC(c2cccnc2)C2(CCN(C(=O)c3ccncc3)CC2)N1 (configuration not stated)	-5.73	7.39
CC1CCN(S(=O)(=O)NCCCn2cncn2)CC1	-2.66	-6.63
Cc1noc(C)c1CNCC1CCN(CC(O)c2ccccc2)CC1 (configuration not stated)	-1.06	-21.8
Cn1ccc(CN2CCC(NC(=O)NC3CCCCC3)CC2)cc1=O	-0.833	-11.2
O=C(O)c1csc(S(=O)(=O)Nc2cccc(OC(F)F)c2)c1	-0.5	-13.1
O=C(NCCNc1ncccn1)C1CCN(CC(F)(F)F)CC1	2.17	21.6
O=C(Cc1ccc(O)c(Cl)c1)N1CCCCC1CCn1cccn1 (configuration not stated)	-0.725	-11.4
CCSCCC(=O)NS(=O)(=O)c1ccc2c(c1)OCCO2	-0.722	-25.1
c1cnnc(N2CCCC(NCc3cn4ccccc4n3)C2)c1 (configuration not stated)	2.13	-114
O=C1[C@H]2CC[C@H](CN(Cc3ccccc3OC(F)F)C2)N1CC1CC1	4.85	7.93
CC(C)(C)C(=O)N1CCC(c2nc(O)cc(-c3ccccn3)n2)CC1	5.88	-6.29
CN(C)c1cc(C(=O)NCCc2nnc(-c3ccco3)[nH]2)ccn1	-1.56	-46.4
CCN1CCN(Cc2coc(-c3cccc(F)c3)n2)CC1	-7.31	-35.5
CC(C)c1noc(CN(Cc2cccs2)C2CC2)n1	-0.416	-48.4
O=S(=O)(CCN1CCOC(Cn2cncn2)C1)c1ccccc1 (configuration not stated)	-2.75	-7.21
CC(C)CCN1CCC2(CC1)CN(C(=O)c1cnccn1)CCO2	-0.349	-0.912
O=C([C@H]1CN(CCc2ccccc2)C[C@H]2OCC[C@@H]12)N1CCCO1	1.78	-9.29
CCn1cc2c(n1)CN(Cc1nccs1)CC2COCC1CC1 (configuration not stated)	5.78	-5.95
O=C(Cc1ccc2c(c1)CCO2)N1CCN(c2cnccn2)CC1	-4.06	-23.3
CC(CC#N)NC(=O)c1cc(Br)c2c(c1)OCCO2 (configuration not stated)	-8.16	-5.44
CN1CCC(Oc2ccc(NC(=O)c3cccc(Cl)c3)cc2)CC1	-0.327	-51
CC(C)c1nn(C)c(N2CCOCC2)c1CNCC(=O)N(C)C	-4.92	-14.4
Cn1cc(C(=O)N2CC[C@@H]3[C@@H]2CCN3Cc2cccc(F)c2)cn1	-0.0764	0.579
CCC(CO)NC(=O)c1ccc2ccc(N(C)CC3CC3)n2c1 (configuration not stated)	-2.57	-33

Structure (SMILES)	Percent Effect [1] [%]	Percent Effect [2] [%]
Cc1ccccc1CSc1nc(N)cc(N2C[C@H](O)[C@@H](N(C)C)C2)n1	3.57	14.8
CC(C)n1ncc2c1NC(=O)CC21C(=O)Nc2c(Cl)cccc21 (configuration not stated)	4.56	-7.34
CCc1noc(C(C)N2CCC(C(=O)Nc3cnn(CC)c3)CC2)n1 (configuration not stated)	-3.65	-12.4
COc1ccc(C(CNC(=O)Nc2cn[nH]c2)N2CCOCC2)cc1 (configuration not stated)	1.21	23.8
Cn1ccnc1CN1CCN(c2ccc(C#N)cc2F)CC1	-2.39	-29.4
CC(O)CN1CCC(CNCc2cccc(Br)c2)CC1 (configuration not stated)	-1.97	18.9
CS(=O)(=O)CCC(=O)NC1(c2cccc(Br)c2)CC1	5.45	3.23
CCCOc1cc(CNC(=O)Nc2cccnc2N2CCCC2)ccn1	1.75	-9.71
CN1N=C(C(=O)Nc2cc(F)ccc2OCC2CCCO2)CCC1=O (configuration not stated)	-1.12	5.1
Cc1cnn(C2CCCN(C(=O)c3ccnc(N(C)C)c3)C2)c1 (configuration not stated)	-5.57	-16.8
CCN1CCC(CNC(=O)NCc2cc(-c3ccc(C)cc3)no2)C1 (configuration not stated)	2.27	-44.9
O=C(NCc1nnc2n1CCCCC2)N1CCc2sccc2C1	-4.29	-45.2
O=C(CN1CCCCC1C1OCCO1)Nc1ccc(F)c(F)c1 (configuration not stated)	3.65	3.89
Cc1nc(NCc2ccc(C)o2)cc(C(=O)N2CCOCC2)n1	12.5	-16.9
Cc1ccc(C)c(C(NC(=O)C(C)(C)C)c2cccnc2)c1 (configuration not stated)	-1.21	1.8
O=C(Cn1cccnc1=O)NCCc1ccc2c(c1)OCCO2	2.57	-33.8
C[S+]([O-])c1nncn1CC(=O)c1ccc2c(c1)CCO2 (configuration not stated)	3.29	-38.1
Cc1cnn(C2CN(Cc3nc(C(C)(C)C)no3)C2)c1	-0.0303	-32.1
CC(=O)Nc1ncc(S(=O)(=O)Nc2ccc(F)cc2F)s1	2.53	-38.5
Cc1ncc(-c2ccnc(N3CCCCC3)n2)c(=O)[nH]1	-2.84	-19.6
CNS(=O)(=O)CCCN1CCCC1c1cc(C)on1 (configuration not stated)	1.49	5.74
CC(NC(=O)c1cc(-c2cccc(Cl)c2)no1)C(=O)N1CCCC1 (configuration not stated)	0.15	-14.8
c1cnn(CC2CN(Cc3noc(C4CC4)n3)CCO2)c1 (configuration not stated)	0.485	5.97
CN(C)CCN(Cc1ccc(Cl)cc1)C(=O)c1cc[nH]n1	-3.79	9.32
COCC1CN(Cc2ccncc2)Cc2nnn(CC3CC3)c21 (configuration not stated)	0.981	-28.3
CC(Cn1cccn1)NC(=O)Nc1ccc(F)cc1 (configuration not stated)	1.84	-31.3

Structure (SMILES)	Percent Effect [1] [%]	Percent Effect [2] [%]
O=C(COC[C@H]1CC[C@H]2[C@H](CCN2c2ncccn2)O1)N1CCCC1	-2.51	-24.1
Cc1nc(C)n(CC2CN(c3ncnc4[nH]ccc34)CCO2)n1 (configuration not stated)	0.364	-9.54
CSCC(C)(O)CNC(=O)c1cc(Br)ccc1Cl (configuration not stated)	-0.23	-13.2
Cn1cc(Br)c(=O)c(NS(=O)(=O)c2cc(F)ccc2Cl)c1	-1.26	16.3
CN(C)Cc1nc(C(C)(C)NC(=O)C2CC(=O)N(CC3CC3)C2)no1 (configuration not stated)	-5.01	25.1
Cc1nnc2n1CCN(C(=O)COCCOc1ccccc1)C2	-0.422	-37.2
N#Cc1cc(NS(=O)(=O)c2ccc(C(=O)O)cc2F)ccc1F	2.89	9.05
C=C(Cl)CN1CCC(C(=O)c2cc(F)ccc2F)CC1	-0.256	18.4
Cc1cc(C)c(CNC(=O)NCC(O)c2cccc(F)c2)c(=O)[nH]1 (configuration not stated)	2.36	28.2
Cc1cc(NC(=O)CN2CCCC2c2noc(C(C)C)n2)n(C)n1 (configuration not stated)	-2.48	5.27
CCc1nnc2n1CCN(Cc1nc(-c3ccoc3)no1)C2	-5.61	-17.8
Cc1cnn(CC2CCCN2Cc2nc3ccccc3nc2C)c1 (configuration not stated)	-1.82	-1.37
CC(NC(=O)NCCCn1cncn1)c1ccccc1Cl (configuration not stated)	9.3	-26.7
CC(C)c1cc(NCC(O)c2ccc(F)cc2)n2nccc2n1 (configuration not stated)	-1.84	7.39
COCCN1C(=O)C[C@H]2[C@H]1CCN2Cc1ccc(OC)cc1	6.6	-4.38
c1ccc(C(OCCNC2CCc3ncnn3C2)c2ccccc2)cc1 (configuration not stated)	2.94	-14.7
CC(=O)c1sc(Nc2ccc(Cl)cn2)nc1C	6.71	-4.07
COC(=O)CC(c1ccc(OC)c(OC)c1)c1oc(C)cc(=O)c1O (configuration not stated)	-0.938	-7.17
Cc1cc(Nc2nc(C)cs2)nc(C2CCCCN2CCO)n1 (configuration not stated)	0.7	-34.2
Cn1cc(CN2CC[C@H]3OCC[C@@H](C(=O)N4CCCCO4)[C@@H]3C2)cn1	2.85	-10.1
CCn1c(C)nnc1CN(C)C1CCN(Cc2cnc(C)cn2)C1 (configuration not stated)	2.78	-19
Cc1cnn(CCC(=O)N2C[C@H]3CC[C@@H]2CN(CC(=O)N(C)C)C3)c1	4.25	-21.6
Cc1cc(=O)n2ncnc2n1CC(O)c1ccccc1Cl (configuration not stated)	-0.03	-19.6
O=C(Cc1noc2ccccc12)N1CCCC1c1noc(C2CC2)n1 (configuration not stated)	-3.11	8.27
CSC(C)C(=O)N1CCCN(Cc2cnn(C(C)C)c2)CC1 (configuration not stated)	-0.235	20.4
Cc1ccc(CN(CCCn2ccnc2)Cc2c[nH]cn2)s1	-4.18	-13.7

Structure (SMILES)	Percent Effect [1] [%]	Percent Effect [2] [%]
CC(=O)N1CC(=O)N(c2ccccc2)CC12CCN(CC1CC1)C2 (configuration not stated)	13.8	-1.67
c1cnn(CC2CN(Cc3nc(-c4ccsc4)no3)CCO2)c1 (configuration not stated)	-2.68	35
O=C(Nc1nncs1)NC1CCc2ccccc21 (configuration not stated)	1.46	-33.6
O=C(COc1coc(CN2CCCC2)cc1=O)NCc1ccccc1Cl	-2.03	-62.7
COc1ccccc1OCC(=O)Nc1ncccc1Cl	-0.641	1.67
NC(=O)C1(Cc2ccccc2-c2ccccc2)CCCN(CC2CC2)C1 (configuration not stated)	2.13	-5.72
Cn1cc(-c2csc(N3CCN(C(=O)OC(C)(C)C)CC3)n2)cn1	0.501	-1.73
Cc1ccc(OCC(=O)NS(=O)(=O)c2c(C)noc2C)cc1C	-4.32	-54.6
O=C(Nc1cc(C(F)(F)F)c[nH]c1=O)N1CCCSCC1	5.77	8.92
Cc1ncsc1C(=O)NCCSCCCO	-4.34	-35.1
CC(NC(=O)NCCNc1ncccn1)c1cccs1 (configuration not stated)	-2.58	-27.7
CC(Cn1cccn1)NC(=O)CCc1ccc(S(N)(=O)=O)cc1 (configuration not stated)	-2.91	11.3
Cc1oc(C)c(C(=O)NCc2ccccc2S(=O)(=O)N(C)C)c1C	-6.28	37.9
CN(C)c1cc(CNC(=O)Nc2ccc(F)cc2)ccn1	3.3	-156
Cn1cc(C[C@H]2[C@H](N3CCOCC3)CCN2C(=O)c2ccco2)cn1	-2.37	-0.123
CCn1c(C)nnc1CN(C)C1CCN(Cc2nccn2C)C1 (configuration not stated)	1.34	-37.8
Cc1cncc(C(=O)N2CCCCC2c2nc(C)cs2)c1 (configuration not stated)	-9.59	-42.4
Cc1nc[nH]c1CN1CCN(C(=O)CCC(F)(F)F)[C@H]2CS(=O)(=O)C[C@H]21	-2.31	17.8
O=C(NC[C@H]1OC[C@@H]2CCN(Cc3ccco3)C[C@@H]21)c1ccsc1	-1.14	4.74
Cc1cn2c(n1)CCC(NC(=O)CCn1cncn1)C2 (configuration not stated)	-0.674	21.7
CSc1sc(NC(=O)Cc2c(C)nc(C)[nH]c2=O)nc1C	-2.08	-7.28
CCc1n[nH]c(C2CN(C(=O)c3nc(C)ncc3Cl)CCO2)n1 (configuration not stated)	0	-0.974
CC(C)c1ccc(C(C)NC(=O)N2CCC(n3cncn3)CC2)cc1 (configuration not stated)	-0.885	3.93
